According to the supplement of paper PMC6555819:

Tested on: PXR homodimer (NR concentration 270 nM)
Experiment: PBM binding z-score (relative to random genomic background probes); higher = stronger binding; sequences stand for … in GC…GCGATTGACAGCGTAGAATGAAGG
In short: (§1)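 On custom Agilent 4×180K arrays, double-stranded probes with 34-nt variable regions carried direct-repeat seeds, single-nucleotide variants, half-site ablations or random human genomic background. Ligand-free nuclear receptor dimers were applied for 1 h, and binding was read with antibodies against each partner (one per run). Binding z-scores come from regression-normalized fluorescence, with the random background probes as reference.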

Sequence	PBM binding z-score
CATACAGGGTCAGCAAGGCCAGAGTAGGGACGGC	0.241
CCTACTGGGCCAAAAAAGTCATTGATGCCGATAA	-0.213
CCAGACAGGTGGAAGGTAACTCAGTCTGGTACGC	-0.0179
GCTAGTTGGTCAGTAAAGGGTCACACACCGGTCG	0.202
TCTTGTAGCTCAAGCAGGTTAAGAAAGCCTGAGT	-0.596
ACTAGCAGGCCAAGGGTCACTAAAGATTAGTCCG	-0.139
CCGACTGGGGCCAGGTTACCATAACGCACAGCCA	-0.0661
ATATGTAGGTTATCGGGTCATTCAATTTGCGCAT	1.39
CCTTTCGGGTCACTCCAGGTTATAGCATCGGAGT	0.803
ACAGACAGGTGAGTGAAGGTAACTCCGCTGGACG	-0.203
TGTCAAAGTTCAACGGTAACGTAAGTATCCACAC	3.78
ATCTGTAGGTTAAGGGTCATTCAGGTTGGTTCGC	3.35
GGAAGGAGGGCAAAGTTGATAGCATCTGTCGACG	1.62
CGTCGAAGTTCAAGGTAACGTAACAGAAAGCAGC	0.897
AGTCAAAGTTCATCCAGGTAACGTAAGATATGCT	8.19
TAGCCTAGGTCATGGGCGAGTATACCACGCGAAC	-0.407
CCAGACAGGTGAGAAGGTAACTAAGCCTCGATTA	0.346
CATACAGGGTCAGCTACGCCAGAGTAGGGACGGC	-0.0173
CATACAGGGTCAGCGAGGCCAGAGTAGGGACGGC	0.862
AATACAGGGTCATCGCAGGCCAGAGTACGCACAG	0.737

Sequence	PBM binding z-score
TCATATAGGAAATACAGGTGAAAGTCGGCATCTA	0.578
TTACCAAGGTGGGCTGAGGTCGTTGATCCAACTC	0.257
CAAACTAGGTCACCGGAAGGTCAAACTCCGCATG	2.46
TAGCCTAGGTCAGATCGGACCAGTATACGCTATA	-0.37
TCATATAGGTAAAAGGTGAAAGTCGGTGTGGTAA	0.508
ACTATTCGTTGAGACGAGGGCAACCGATAGGTTG	0.0808
TCGAGTAGGTTACCAATGGGCCATTCAGCTTTCT	-0.851
TCGAGTAGGTTAGACGGGGCATTCAGCCAACATA	-0.369
AGAATGAGGTTACTAAGATCAGGGAATTGCGGTC	0.241
CCGACTGAGGCAGAAAGGTTACCATACCATCCGG	-0.109
GCAGACAGGTGAAACGCACGTAACTCAGGGTGGC	-0.419
CCGACTGGGGCAGAAAGGTTACCATACCATCCGG	-0.416
GCTCGGAGGAAAAGGTCAGAGCTTTGTCCGTAGA	-0.551
AGAATGAGGTAAAGATCAGGGAAACAGAATACAT	0.151
CAGCCCAGGTCAGGGCCAGTATAGGAGGAACGTT	0.194
CGAACTAGGTCAGAACAGGACAGTGGAGGATGAT	-0.155
CCTACTGGGCCATCAGGTCATTGATATCAACGTT	0.961
GTTTACGGGTCAAAGGTTATAGCATGAATAGAAT	0.568
TCAGACAGGTGAAGGTAACTCCGGTACGCAGTCG	-0.04
TAGCCTAGGTCATGGGCCAGTATGCCACGCGAAC	-0.923

Tested on: RARa:RXR (NR concentration 270 nM, RXRa partner concentration 90 nM)
Experiment: as above
In short: as §1

Sequence	PBM binding z-score
CATACAGGGTCAGCAAGGCCAGAGTAGGGACGGC	3.24
CCTACTGGGCCAAAAAAGTCATTGATGCCGATAA	-0.0727
CCAGACAGGTGGAAGGTAACTCAGTCTGGTACGC	-0.223
GCTAGTTGGTCAGTAAAGGGTCACACACCGGTCG	4.15
TCTTGTAGCTCAAGCAGGTTAAGAAAGCCTGAGT	-0.128
ACTAGCAGGCCAAGGGTCACTAAAGATTAGTCCG	3.97
CCGACTGGGGCCAGGTTACCATAACGCACAGCCA	0.176
ATATGTAGGTTATCGGGTCATTCAATTTGCGCAT	3.8
CCTTTCGGGTCACTCCAGGTTATAGCATCGGAGT	3.73
ACAGACAGGTGAGTGAAGGTAACTCCGCTGGACG	0.0904
TGTCAAAGTTCAACGGTAACGTAAGTATCCACAC	4.08
ATCTGTAGGTTAAGGGTCATTCAGGTTGGTTCGC	6.53
GGAAGGAGGGCAAAGTTGATAGCATCTGTCGACG	1.57
CGTCGAAGTTCAAGGTAACGTAACAGAAAGCAGC	1.5
AGTCAAAGTTCATCCAGGTAACGTAAGATATGCT	3.69
TAGCCTAGGTCATGGGCGAGTATACCACGCGAAC	2.3
CCAGACAGGTGAGAAGGTAACTAAGCCTCGATTA	-0.102
CATACAGGGTCAGCTACGCCAGAGTAGGGACGGC	3.27
CATACAGGGTCAGCGAGGCCAGAGTAGGGACGGC	3.03
AATACAGGGTCATCGCAGGCCAGAGTACGCACAG	4.69

Sequence	PBM binding z-score
TCATATAGGAAATACAGGTGAAAGTCGGCATCTA	0.964
TTACCAAGGTGGGCTGAGGTCGTTGATCCAACTC	1.14
CAAACTAGGTCACCGGAAGGTCAAACTCCGCATG	7.35
TAGCCTAGGTCAGATCGGACCAGTATACGCTATA	1.48
TCATATAGGTAAAAGGTGAAAGTCGGTGTGGTAA	3.73
ACTATTCGTTGAGACGAGGGCAACCGATAGGTTG	0.403
TCGAGTAGGTTACCAATGGGCCATTCAGCTTTCT	0.175
TCGAGTAGGTTAGACGGGGCATTCAGCCAACATA	-0.135
AGAATGAGGTTACTAAGATCAGGGAATTGCGGTC	1.37
CCGACTGAGGCAGAAAGGTTACCATACCATCCGG	1.69
GCAGACAGGTGAAACGCACGTAACTCAGGGTGGC	-0.0418
CCGACTGGGGCAGAAAGGTTACCATACCATCCGG	1.49
GCTCGGAGGAAAAGGTCAGAGCTTTGTCCGTAGA	3.96
AGAATGAGGTAAAGATCAGGGAAACAGAATACAT	0.265
CAGCCCAGGTCAGGGCCAGTATAGGAGGAACGTT	1.49
CGAACTAGGTCAGAACAGGACAGTGGAGGATGAT	0.722
CCTACTGGGCCATCAGGTCATTGATATCAACGTT	1.65
GTTTACGGGTCAAAGGTTATAGCATGAATAGAAT	8.19
TCAGACAGGTGAAGGTAACTCCGGTACGCAGTCG	0.651
TAGCCTAGGTCATGGGCCAGTATGCCACGCGAAC	2.53
